Data from PubChem BioAssay AID1159606 (Sanford-Burnham Center for Chemical Genomics, 2016).
Among all 360,000 compounds or so, about 7,300 (2%) were called active. Cut-off read from the data, not from the text of the source: active = inhibition above about 50%; inactive = the rest. Shown is part of a subset that was picked to be rich in actives.

experiment: blockers of TWEAK-induced Fn14 reporter activity – luciferase reporter cells, uHTS, primary screen (AID 1159606); settings: TWEAK-stimulated Fn14 reporter cells, luciferase luminescence, 8 h; at 10 µM; active compounds read high

| Structure (SMILES) | inhibition |
| --- | --- |
| Cc1ccc(CN2CCCOCCS2(=O)=O)cc1 | -9.75% (inactive) |
| O=C(OCC(=O)N1CCCC1)c1ccco1 | 70.7% (active) |
| C=CCSc1nsc(NC(=O)Nc2cccc(C(C)=O)c2)n1 | 91% (active) |
| CC(C)Oc1ccc(CCc2n[nH]c(=S)n2Cc2ccccc2)cc1 | -6.3% (inactive) |
| COc1ccc(C(=O)NC(C)c2nccs2)cc1OC1CCN(C(C)C)CC1 (configuration not stated) | -14.2% (inactive) |
| Cc1ccc(NNC(=O)C2CCC2)cc1C | -5.21% (inactive) |
| O=C(CCCCCn1c(=S)[nH]c2cc3c(cc2c1=O)OCO3)N1CCN(c2ccc(F)cc2)CC1 | -18.2% (inactive) |
| CC1(C(=O)NS(=O)(=O)c2ccccc2)CCN1C(=O)C/C=C/c1ccccc1 (configuration not stated) | -7.09% (inactive) |
| CCCNC(=O)C1(C)CCN(C(=O)c2ccc(F)cc2Cl)C1 (configuration not stated) | 2.61% (inactive) |
| COc1ccc(-c2ccc3[nH]c4c(c3c2)CCN2C[C@H]3[C@H](C)ON(C)[C@H]3C[C@@H]42)cc1 | 76.2% (active) |
| CC1CCCCC1NC(=O)CN1CCC(O)(c2ccc3c(c2)OCO3)CC1 (configuration not stated) | 3.52% (inactive) |
| O=C(CCS(=O)(=O)c1ccccc1)Nc1nc2c(s1)CCCC2 | 22% (inactive) |
| CC(C)(C)NC(=O)Cn1cnc2cc([N+](=O)[O-])ccc2c1=O | 83% (active) |
| COc1ccc(NC(=O)CN(C)C(=O)/C=C/c2cn(Cc3ccccc3)nc2-c2cccnc2)cc1 | -11.2% (inactive) |
| NS(=O)(=O)c1ccc(NC(=O)COC(=O)CCc2c[nH]c3ccccc23)cc1 | -2.39% (inactive) |
| O=C(Nc1ccc2c(c1)OCCO2)C1CCCC1 | 92.4% (active) |
| NS(=O)(=O)c1cccc(NC(=O)COC(=O)c2cc([N+](=O)[O-])ccc2N2CCCC2)c1 | -16.4% (inactive) |
| O=C(Cc1ccc(S(=O)(=O)N2CCOCC2)s1)Nc1ccc(Br)c(C(F)(F)F)c1 | 17.8% (inactive) |
| c1ccc(C(=NNc2nc3ccccc3s2)c2ccccn2)cc1 | 44.1% (inactive) |
| O=C(CSc1cccc[n+]1[O-])c1ccc(-c2ccccc2)cc1 | 2.59% (inactive) |
| CN(CC(=O)Nc1ccc(Cl)c(C(F)(F)F)c1)C(=O)CCC(=O)c1ccccc1 | 7.71% (inactive) |
| Cc1ccc(NC(=O)N2CCC(c3nc4c(nnn4Cc4c(F)cccc4Cl)c(=O)[nH]3)CC2)cc1 | 19.1% (inactive) |

| Structure (SMILES) | inhibition |
| --- | --- |
| Cc1ccc(-c2noc(CSc3nnc(-c4ccncc4)n3-c3ccc(F)cc3)n2)cc1 | 1% (inactive) |
| COc1ccc(C(c2nnnn2C2CCCC2)N2CCN(C/C=C/c3ccccc3)CC2)cc1 (configuration not stated) | -2.02% (inactive) |
| Cc1nn(Cc2ccc(Cl)c(Cl)c2)c(C)c1NC(=O)c1cc(C2CC2)on1 | -9.69% (inactive) |
| O=C1CC(c2ccccc2)C(c2ccccc2)=NN1 (configuration not stated) | -8.4% (inactive) |
| O=C(/C=C/NCc1ccc(F)cc1)c1ccccc1 | -22.1% (inactive) |
| Cc1ccccc1CC1(CO)CCCN(Cc2ccc3c(c2)OCCO3)C1 (configuration not stated) | 6.31% (inactive) |
| Clc1ccc(-c2nnc(SCc3nc4ccccc4s3)o2)cc1 | -3.77% (inactive) |
| COc1ccc(NC(C(=O)Nc2cccc(C(C)=O)c2)c2ccccc2)cc1 (configuration not stated) | -31.7% (inactive) |
| Cc1c(NC(=O)C(C)OC(=O)c2ccccc2O)c(=O)n(-c2ccccc2)n1C (configuration not stated) | 2.88% (inactive) |
| O=C(N/N=C/c1cc(Br)c(O)c([N+](=O)[O-])c1)C(O)(c1ccccc1)c1ccccc1 | -0.77% (inactive) |
| O=C(Nc1ccc(Cl)cc1)c1cc2nc(C3CC3)cc(C(F)(F)F)n2n1 | -7.24% (inactive) |
| Cc1nn(-c2ccccc2)c(C)c1/C=C/C(=O)OC(C)C(N)=O (configuration not stated) | -4.83% (inactive) |
| CNS(=O)(=O)c1cccc(C(=O)NCC2CCCCC2)c1 | -15.5% (inactive) |
| Cc1ccccc1S(=O)(=O)NC(=O)C1(C)CCN1C(=O)C1(c2ccccc2)CCCC1 (configuration not stated) | 0.78% (inactive) |
| CC(=O)c1sc(N/N=C/c2ccc(C(C)C)cc2)nc1C | -16.6% (inactive) |
| COc1ccc(/C(O)=C2/C(=O)C(=O)N(c3nc(C)c(C)s3)C2c2ccco2)cc1 (configuration not stated) | 15.4% (inactive) |
| CCOc1ccc(CCNC(=O)COC(=O)C2CCN(c3ccc(C(F)(F)F)cn3)CC2)cc1OCC | 6.43% (inactive) |
| CC(C)Cn1cc(-c2cncc3nccn23)cn1 | 5.78% (inactive) |
| COc1ccc(OC)c(NC(=O)C2CCCN2S(=O)(=O)c2ccc3c(c2)CC(C)N3C(C)=O)c1 (configuration not stated) | -20.4% (inactive) |
| CCc1ccccc1NC(=O)c1cc(-c2ccc3c(c2)OCO3)on1 | -6.05% (inactive) |
| CCOCCCN(C)C1CCN(C(=O)c2oc3ccccc3c2NC(=O)Cc2cccc([N+](=O)[O-])c2)CC1 | -1.52% (inactive) |
| CC(C)COC(=O)n1c(=O)oc2ccc(S(=O)(=O)N3CCCCC3)cc21 | 19.6% (inactive) |

| Structure (SMILES) | inhibition |
| --- | --- |
| CC(=O)c1ccc(-c2cnc3c(NC=O)cc(-c4cccc(NS(C)(=O)=O)c4)cn23)cc1 | -8.7% (inactive) |
| COc1ccc(CNC(=O)COC(=O)CCS(=O)(=O)c2ccc(C)cc2)cc1OC | -0.44% (inactive) |
| CCN(CC)C(=O)c1sc2nc(-c3ccccc3)ccc2c1N | 69.9% (active) |
| Cn1c(SCC(=O)Nc2ccc(Cl)cc2)nc(O)cc1=O | 80.5% (active) |
| CC(C)(C)c1ccc(/C=C/C(=O)NCCCn2ccnc2)cc1 | 13.5% (inactive) |
| CCCCNC(=O)OCCSCCS(=O)(=O)c1ccc(Cl)cc1 | -5.78% (inactive) |
| O=C(C1CCCO1)N1CCN(C(=O)C23CC4CC(CC(C4)C2)C3)CC1 (configuration not stated) | -24% (inactive) |
| COc1cnc(SCc2ccc(Cl)c(Cl)c2)nc1Cl | -23.9% (inactive) |
| CCCC(C)C(=O)Nc1ccc(NC(C)=O)cc1 (configuration not stated) | -11.6% (inactive) |
| CN(C)CCCOc1ccc(-c2ccc3nccn3c2)cn1 | -18.9% (inactive) |
| Cn1c(=O)c2c(nc(SCCNS(=O)(=O)c3ccccc3)n2C)n(C)c1=O | 3.41% (inactive) |
| CCN(CC)P(=O)(/C(Cl)=C\Nc1c(C)n(C)n(-c2ccccc2)c1=O)N(CC)CC | -1.25% (inactive) |
| CC(C)[C@@H]1NC(=O)c2cc([N+](=O)[O-])cc(I)c2NCCC[C@@H](C(=O)NC(CC(=O)O)C(N)=O)NC(=O)[C@H](CO)NC1=O (some centres not stated) | -9.29% (inactive) |
| C#CCNC(=O)C1=C[C@@H](c2ccccc2)[C@H](CCCO)[C@@H](OCC)O1 | 4.59% (inactive) |
| CCCCCC(=O)Nc1ccc(-c2cn3cccnc3n2)cc1 | -20.2% (inactive) |
| O=C(CCC(=O)N1CCN(S(=O)(=O)c2ccc(Cl)cc2)CC1)NCc1cccc(C(F)(F)F)c1 | 57.4% (active) |
| O=C(O)Cc1ccc(NCc2ccccc2Cl)cc1 | 22.4% (inactive) |
| COc1ccc2nc(Nc3nc(-c4cc5ccccc5oc4=O)cs3)sc2c1 | 64.4% (active) |
| O=C1NC(O)CCN1C1CC(O)C(CO)O1 (configuration not stated) | 2.05% (inactive) |
| COc1cc2nnn(-c3ccncc3)c2cc1OC | 1.57% (inactive) |
| CCOc1ccc(CCN2C(=O)C(=O)N([C@@H](CC(C)C)CN3CCC[C@H]3CN3C(=O)C(=O)NC[C@@H]3Cc3ccccc3)C[C@@H]2CC(C)C)cc1 | 18.1% (inactive) |
| CC(=O)Oc1ccc(Cn2c(C)c(C(=O)NCc3ccc(C#N)cc3)sc2=O)cc1 | -2.94% (inactive) |

| Structure (SMILES) | inhibition |
| --- | --- |
| O=[N+]([O-])c1ccc(O)c(/C=N/Nc2ccccc2[N+](=O)[O-])c1 | 71.5% (active) |
| COCOCCn1cc(CN2CCS(=O)(=O)N(Cc3ccc(-c4ccc(OC)cc4)cc3)C(CC(C)C)C2=O)nn1 (configuration not stated) | -6.75% (inactive) |
| COc1ccc(C(=O)O)cc1S(=O)(=O)NCc1cccnc1 | 16.8% (inactive) |
| CC(=NCc1ccco1)c1c(C(F)(F)F)[nH]n(-c2nc3ccccc3s2)c1=O | 75.8% (active) |
| Cc1ccc2nc(-c3ccc(NC(=O)c4cccnc4)cc3)oc2c1 | 71.4% (active) |
| CC1(C(=O)NS(=O)(=O)c2cccc(F)c2)CCN1C(=O)c1cccc2ccccc12 (configuration not stated) | -20.6% (inactive) |
| Cn1c(-c2ccc(F)cc2)cc2onc(-c3ccccc3Cl)c2c1=O | 6.49% (inactive) |
| O=S(=O)(Nc1ccc(O)c2ccccc12)c1ccc(OC(F)(F)F)cc1 | 84.1% (active) |
| Cc1cccc(NC(=S)N2CCC(C(=O)c3ccc(F)cc3)CC2)c1 | -7.96% (inactive) |
| CCCCCCN1C[C@H](O)[C@@H](n2cc(C3CC3)nn2)C[C@@H]1c1ccc(Cl)cc1 | -1.73% (inactive) |
| O=C1C2C3C=CC(C3)C2C(=O)N1c1ccc(-c2nc3ccccc3c(=O)o2)cc1 (configuration not stated) | -0.15% (inactive) |
| Nc1nnc(SCC(=O)Nc2ccc3nc(SCC(=O)Nc4ccccc4)sc3c2)s1 | 86.4% (active) |
| NS(=O)(=O)c1ccc(NC(=O)COC(=O)c2ccco2)cc1 | -4.93% (inactive) |
| O=[N+]([O-])c1ccc(F)cc1Oc1nc(-c2cccnc2)nc2ccccc12 | 55.1% (active) |
| Cc1cc(C(=O)COc2ccccc2[N+](=O)[O-])c(C)n1-c1cccc(S(=O)(=O)N2CCOCC2)c1 | 82.7% (active) |
| O=C(c1ccccc1)N1CCN(C(=O)c2cc3nc(-c4ccccc4)cc(C(F)(F)F)n3n2)CC1 | 12% (inactive) |
| CCOC(=O)C1=C(NC(=S)NC(=O)c2ccccc2)c2ccccc2CC1(C)C | 4.16% (inactive) |
| CN(C)/C=C/c1c(C#N)c(=O)ncn1Cc1ccccc1 | 1.93% (inactive) |
| Cc1cccc(C)c1NC(=O)CN1CCN(c2ccc(F)cc2)CC1 | 0% (inactive) |
| CC(=O)c1cnn(-c2cc(Oc3ccc(F)cc3)ncn2)c1C | 8.07% (inactive) |
| O=C(COC(=O)c1ccncc1)c1ccccc1 | -3.5% (inactive) |
